# Laboratory results from the supplement of paper PMC11537057.
# Counter-ions that a name gives are not always drawn. The campaign covered roughly 1,700 compounds. About 15 (0.9%) showed activity.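 How the source made its calls: active = infection cut by 80% or more with cell growth above 90% in both runs; inactive = the rest.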 This excerpt belongs to a sample that is enriched for actives.
# System: HSV-1 strain 17 YFP-ICP4 in A549
# Assay: HSV-1 infection relative to DMSO (ICP4-YFP per H2B-RFP signal); higher = more viral infection (less antiviral activity), active = hit call of the paper
# Conditions: 10 µM; 48 h; MOI: 0.1
# Experimental: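 Selleck FDA-approved library (L1300) screened in duplicate at 10 µM on A549 H2B-mRuby cells in 384-well plates, infected with HSV-1 strain 17 YFP-ICP4 at MOI 0.1 one hour before drug addition. Imaged after 2 days at 37°C. Cell growth (H2B-RFP) and infection (ICP4-YFP) are expressed as % of DMSO-treated wells. Hits: growth >90% and infection <20% of DMSO.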
row,SMILES,HSV-1 infection
1,O=C(O)CCCC[C@@H]1CCSS1 (racemic) [Thioctic acid],66.1% (inactive)
2,N=C(N)NCCC[C@@H](NC(=O)[C@@H]1CCCN1C(=O)[C@@H]1CSSCCC(=O)N[C@@H](Cc2ccc(O)cc2)C(=O)N[C@@H](Cc2ccccc2)C(=O)N[C@@H](CCC(N)=O)C(=O)N[C@@H](CC(N)=O)C(=O)N1)C(=O)NCC(N)=O [Desmopressin Acetate],103% (inactive)
3,NC(=O)CCC(N)C(=O)O (racemic) [DL-Glutamine],114% (inactive)
4,COc1ccc(Cl)c(Nc2nc3ccccc3nc2NS(=O)(=O)c2cccc(NC(=O)C(C)(C)N)c2)c1 [Pilaralisib (XL147)],93.5% (inactive)
5,COc1ccc(-c2nc3cc(C4=NNC(=O)CC4C)ccc3[nH]2)cc1 (centres undefined) [Pimobendan],68.5% (inactive)
6,CC(=O)[C@@]1(O)CC[C@H]2[C@@H]3CCC4=CC(=O)CCC4=C3[C@@H](c3ccc(N(C)C)cc3)C[C@@]21C [Ulipristal],91.8% (inactive)
7,CCCN(CCC)C(=O)C1=Cc2ccc(-c3ccc(C(=O)N4CCCC4)cc3)cc2N=C(N)C1 [Motolimod (VTX-2337)],82.9% (inactive)
8,CN[C@H]1C(=O)N[C@@H]2Cc3ccc(cc3)Oc3cc4cc(c3O[C@@H]3O[C@H](C(=O)O)[C@@H](O)[C@H](O)[C@H]3NC(=O)CCCCCCCCC(C)C)Oc3ccc(cc3Cl)[C@@H](O)[C@@H]3NC(=O)[C@H](NC(=O)[C@@H]4NC(=O)[C@@H](NC2=O)c2cc(cc(O)c2Cl)Oc2cc1ccc2O)c1ccc(O)c(c1)-c1c(O[C@H]2O[C@H](CO)[C@@H](O)[C@H](O)[C@@H]2O)cc(O)cc1[C@@H](C(=O)NCCCN(C)C)NC3=O [Dalbavancin],95.9% (inactive)
9,CCCCN1CCCC[C@H]1C(=O)Nc1c(C)cccc1C [Levobupivacaine HCl],70.8% (inactive)
10,COc1ccc([C@H]2CNC(=O)C2)cc1OC1CCCC1 [S- (+)-Rolipram],97.4% (inactive)
11,CC(C)C[C@H](N)C(=O)O [L-Leucine],100% (inactive)
12,COC(=O)c1ccccc1O [Methyl salicylate],81.4% (inactive)
13,CCCCC(=O)N(Cc1ccc(-c2ccccc2-c2nn[nH]n2)cc1)C(C(=O)O)C(C)C.CCOC(=O)C(C)CC(Cc1ccc(-c2ccccc2)cc1)NC(=O)CCC(=O)O (centres undefined) [Sacubitril/valsartan (LCZ696)],116% (inactive)
14,FC(F)(F)c1ccc(CNc2ccc(Cc3c[nH]c4ncc(Cl)cc34)cn2)cn1 [Pexidartinib (PLX3397)],102% (inactive)
15,Cc1ccccc1N1CCN(CCc2nnc3n2CCCC3)CC1 [Dapiprazole Hydrochloride],135% (inactive)
16,CC(C)C[C@H](NC(=O)CNC(=O)c1cc(Cl)ccc1Cl)B1OC(=O)C(CC(=O)O)(CC(=O)O)O1 [Ixazomib Citrate (MLN9708)],80.4% (inactive)
17,CCNC(=O)[C@@H]1CCCN1C(=O)[C@H](CCCNC(=N)N)NC(=O)[C@H](CC(C)C)NC(=O)[C@@H](CC(C)C)NC(=O)[C@H](Cc1ccc(O)cc1)NC(=O)[C@H](CO)NC(=O)[C@H](Cc1c[nH]c2ccccc12)NC(=O)[C@H](Cc1c[nH]cn1)NC(=O)[C@@H]1CCC(=O)N1 [Leuprolide Acetate],113% (inactive)

row,SMILES,HSV-1 infection
1,CCNC(=O)[C@@H]1CCCN1C(=O)[C@H](CCCNC(=N)N)NC(=O)[C@H](CC(C)C)NC(=O)[C@@H](CC(C)C)NC(=O)[C@H](Cc1ccc(O)cc1)NC(=O)[C@H](CO)NC(=O)[C@H](Cc1c[nH]c2ccccc12)NC(=O)[C@H](Cc1c[nH]cn1)NC(=O)[C@@H]1CCC(=O)N1 [Leuprorelin Acetate],105% (inactive)
2,O=C(O)c1ccc(-n2nc(-c3ccccc3O)nc2-c2ccccc2O)cc1 [Deferasirox],79.8% (inactive)
3,CC(C)(C)NC(=O)N[C@H](C(=O)N1C[C@H]2[C@@H]([C@H]1C(=O)NC(CC1CCC1)C(=O)C(N)=O)C2(C)C)C(C)(C)C (some centres undefined) [Boceprevir],110% (inactive)
4,COc1c(C)c2c(c(O)c1C/C=C(\C)CCC(=O)O)C(=O)OC2 [Mycophenolic acid],14.4% (active)
5,C[C@H](Oc1ccc(S(C)(=O)=O)cc1C(=O)N1CCN(c2ncc(C(F)(F)F)cc2F)CC1)C(F)(F)F [Bitopertin],92.8% (inactive)
6,CCCCCCCCOc1ccccc1C(=O)Nc1ccc(C(=O)OCC[N+](C)(CC)CC)cc1 [Otilonium Bromide],60.5% (inactive)
7,OC[C@@H](O)CN1CCN(c2ccccc2)CC1 [Levodropropizine],64.9% (inactive)
8,CC(C)Nc1cc(-c2c[nH]c(C(=O)N[C@H](CO)c3cccc(Cl)c3)c2)c(Cl)cn1,69.3% (inactive)
9,O=C(Cn1ccnc1[N+](=O)[O-])NCc1ccccc1 [Benznidazole],115% (inactive)
10,CC(C)C[C@H](NC(=O)CNC(=O)c1cc(Cl)ccc1Cl)B(O)O [Ixazomib (MLN2238)],77.3% (inactive)
11,N[C@@H]1CN(c2c(F)cc3c(=O)c(C(=O)O)cn([C@@H]4C[C@@H]4F)c3c2Cl)CC12CC2 [Sitafloxacin Hydrate],111% (inactive)
12,O=C([O-])[O-].[Na+].[Na+] [Sodium carbonate],88% (inactive)
13,NC(=O)c1nc(F)cnc1O [Favipiravir (T-705)],102% (inactive)
14,O=C1/C(=C2\Nc3ccccc3C2=O)Nc2ccccc21 [Indigo],105% (inactive)
15,C=CCN1CCCC1CNC(=O)c1cc2nn[nH]c2cc1OC (centres undefined) [Alizapride HCl],55.1% (inactive)
16,CNC(=O)[C@H](Cc1ccccc1)NC(=O)[C@H](CC(C)C)[C@H](CSc1cccs1)C(=O)NO [Batimastat (BB-94)],45.6% (inactive)
17,CCOC(=O)[C@@H](N)Cc1ccc(-c2cc(O[C@H](c3ccc(Cl)cc3-n3ccc(C)n3)C(F)(F)F)nc(N)n2)cc1 [Telotristat Etiprate (LX 1606 Hippurate)],80.1% (inactive)
